# ABHD5 PLIN5 PPI: ABHD5-PLIN5 interaction inhibitors, primary screen, cell lysate, split luciferase complementation, luminescence; Perilipin-5 (Homo sapiens) + 1-acylglycerol-3-phosphate O-acyltransferase ABHD5 (Homo …; Split G. princeps luciferase complementation, 4 h; inhibition, % at 4 µM; 360,000 tested, 0.78% active;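 active means inhibition above the mean inhibition across every tested compound plus 3 SD, cut at about 22% in these data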;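 further: 0% = DMSO only wells and the 100% control is not disclosed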
# Target sequence (Q00G26 whole entry, looked up): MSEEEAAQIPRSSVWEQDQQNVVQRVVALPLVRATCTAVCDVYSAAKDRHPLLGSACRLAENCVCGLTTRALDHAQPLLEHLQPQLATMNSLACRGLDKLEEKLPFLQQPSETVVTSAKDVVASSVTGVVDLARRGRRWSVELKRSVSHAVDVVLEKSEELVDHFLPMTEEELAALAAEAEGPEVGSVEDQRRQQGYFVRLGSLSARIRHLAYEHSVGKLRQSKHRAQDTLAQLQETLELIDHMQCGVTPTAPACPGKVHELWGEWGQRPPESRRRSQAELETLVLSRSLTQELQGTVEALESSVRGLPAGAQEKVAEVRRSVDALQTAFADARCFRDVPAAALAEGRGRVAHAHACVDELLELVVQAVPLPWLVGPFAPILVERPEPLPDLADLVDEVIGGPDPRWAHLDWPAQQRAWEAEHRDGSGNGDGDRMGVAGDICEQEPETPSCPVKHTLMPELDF
# Target sequence (Q8WTS1 whole entry, looked up): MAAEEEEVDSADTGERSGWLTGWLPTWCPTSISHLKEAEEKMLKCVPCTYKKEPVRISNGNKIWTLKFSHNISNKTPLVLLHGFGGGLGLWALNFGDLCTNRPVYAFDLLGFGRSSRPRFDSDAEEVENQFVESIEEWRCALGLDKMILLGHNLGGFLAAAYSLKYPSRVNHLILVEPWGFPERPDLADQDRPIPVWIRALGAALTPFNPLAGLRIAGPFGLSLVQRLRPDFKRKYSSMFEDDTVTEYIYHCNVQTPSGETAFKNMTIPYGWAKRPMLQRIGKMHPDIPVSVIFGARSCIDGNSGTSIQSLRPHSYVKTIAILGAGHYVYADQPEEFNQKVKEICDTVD
# MBD2 DNA inh: inhibitors of MBD2 binding to methylated DNA, primary screen, biochemical, TR-FRET, DNA-binding domain, human; Methyl-CpG-binding domain protein 2 (Homo sapiens), Q9UBB5; 370,000 tested, 0.31% active; inhibition, % at 4.4 µM; MBD2 binding to methylated oligonucleotide; in the data active means inhibition above about 13%
# PRMT1 FP inh: PRMT1 methyltransferase inhibitors, primary screen, biochemical, fluorescence polarization | Protein arginine N-methyltransferase 1 (Homo sapiens), Q99873 | recombinant PRMT1, activity-based probe fluorescence polarization | inhibition, % at 2.79 µM | 370,000 tested, 1.3% active | AID 652257, 2013;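 active means inhibition above about 21% made by adding two undisclosed values, limit read from the data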
# LEDGF integ inh: blockers of LEDGF/p75-dependent integrase strand transfer – biochemical, TR-FRET, high throughput, primary screen; inhibition, % at 3.7 µM; TR-FRET IN-LEDGF/p75 DNA integration, Eu/Cy5; 370,000 tested, 0.64% active;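 active means inhibition above the screen-wide mean plus 3 SD, cut at about 13% in these data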;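 further: signal is the Cy5 over europium emission ratio at 671 and 618 nm; 0% = plate median of compound wells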
# rCAG binder: binders of r(CAG) RNA repeats, primary screen, biochemical, fluorescence. inhibition, % at 3 µM. 370,000 tested, 1.3% active. AID 651821, 2012. r(CAG) RNA repeat, TO-PRO-1 dye displacement fluorescence;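 active means inhibition above the plate cutoff, the mean of all test compounds on that plate plus 3 SD, cut at about 35% in these data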;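 further: 0% = DMSO alone and 100% = 100 µM mitoxantrone as full dye displacement; higher means more dye released from RNA so lower well fluorescence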
# UHRF1 binding: UHRF1 methylated DNA binding inhibitors, primary screen, counter-screen for MBD2 inhibitor project, biochemical, TR-FRET, human UHRF1, single concentration. E3 ubiquitin-protein ligase UHRF1 (Homo sapiens), Q96T88. 370,000 tested, 0.75% active. UHRF1 binding to methylated oligo. inhibition, % at 4.4 µM; in the data active means inhibition above about 21%;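 further: UHRF1 SRA domain binding a hemimethylated CpG hairpin DNA probe; 0% = median of test compound wells and 100% = reference inhibitor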
# IN multimer act: HIV-1 IN multimer formation enhancers, counter-screen for LEDGF/p75 integration inhibitor project, biochemical, TR-FRET | shares compounds with LEDGF integ inh | TR-FRET HIV-1 integrase multimerization | activation, % at 7.7 µM | 2,000 tested, 17% active; in the data active means activation above about 8.9%
# TR-FRET interf: TR-FRET optical interference artefacts, confirmation, artefact control for LEDGF/p75-dependent integration inhibitor project, biochemical, HIV-1 IN multimerization. shares compounds with LEDGF integ inh. TR-FRET optical interference counterscreen. inhibition, % at 7.7 µM. 2,000 tested, under 10 active;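 active means inhibition above the mean over all tested compounds plus 3 SD, which no compound reached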;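 further: 0% = integrase with antibodies and DMSO and 100% = antibodies without integrase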
# LEDGF integ conf: inhibitors of HIV-1 IN-LEDGF/p75 DNA integration, confirmation, biochemical, TR-FRET; shares compounds with LEDGF integ inh; TR-FRET LEDGF/p75-dependent HIV-1 integration; 2,000 tested, 36% active; inhibition, % at 3.7 µM; in the data active means inhibition above about 14%
# An asterisk follows results filed as active; · = no result shown. Hits are enriched below; roughly 4.1% of the tested compounds scored in any of these assays.
SMILES,ABHD5 PLIN5 PPI,MBD2 DNA inh,PRMT1 FP inh,LEDGF integ inh,rCAG binder,UHRF1 binding,IN multimer act,TR-FRET interf,LEDGF integ conf
CCCCNC(=O)C[C@H]1C[C@@]2(C(=O)OC)C(=C[C@H](COCc3ccccc3)O[C@@H]2C)N(Cc2ccccc2)C1=O,·,1,5,0,4,1,·,·,·
CC(=O)N1CCN(c2ccc(NCc3ccc(-c4ccc(Br)cc4)o3)cc2)CC1,-6,1,3,19*,3,5,6,-30,-1
S=c1[nH]nc(-c2ccncc2)n1/N=C/C=C/c1ccco1,3,0,17,18*,15,14,5,-26,33*
Cc1ccc(CNc2ncnc3ccc(-c4ccc(CO)o4)cc23)o1,12,-3,25*,19*,29,-2,6,-29,5
COC(=O)C1=C(C)N(Cc2ccccc2C(F)(F)F)C(=NCc2ccc(C(F)(F)F)cc2)NC1c1ccc(C(F)(F)F)cc1 (centres undefined),·,7,-1,2,2,-1,·,·,·
Oc1cccc(/C=N/N=C/c2cccc(O)c2O)c1O,6,2,14,27*,11,2,7,-24,73*
O=C(/C=C/c1ccc(O)cc1)c1ccc(NC2=C(N3CCCCC3)C(=O)c3ccccc3C2=O)cc1,1,-5,8,15*,18,9,4,-13,30*
O=C(C(=O)N1CCC(Cc2ccccc2)CC1)c1cccs1,-1,9,8,1,1,4,·,·,·
O=C(OCc1cn(Cc2cccc(C(F)(F)F)c2)nn1)N1CCOCC1,·,2,0,0,0,3,·,·,·
CCOc1ccc(N=CC2=C(O)CC(c3ccco3)CC2=O)cc1 (centres undefined),-3,-3,-1,-2,-3,-3,·,·,·
C=CCNC(=O)c1ccc(N(CC=C)S(C)(=O)=O)cc1,4,-1,-1,0,7,7,·,·,·
COc1cccc(/C=N/Nc2nnc(C)n2N)c1OCc1ccccc1Cl,-36,-5,0,41*,1,4,1,-3,-3
O=S(=O)(c1ccc(NC(=S)N/N=C/c2ccc(O)c(O)c2)cc1)N1CCOCC1,5,0,0,18*,19,12,1,-6,14*
O=S1(=O)CC(N2CCN(CCO)CC2)CN1Cc1ccccc1 (centres undefined),3,-7,-4,35*,0,-1,1,-4,-1
CC(C)(C)c1cccc(N/C(=C\C(=O)c2ccccc2)c2ccccc2)c1,·,-6,-1,3,2,-1,·,·,·
Clc1ccccc1-c1ccc(CN2CCN(c3ccccc3)CC2)o1,-4,1,2,31*,3,0,0,1,0
COC(=O)C1=C(C)N(Cc2ccco2)C(=O)C1,18,6,6,29*,15,11,2,-7,31*
CCCNC(=O)Cn1c(-c2ccc(F)cc2)cc(C(=O)OCC)c1C,-4,-2,-2,0,0,-1,·,·,·
Cc1[nH]c2ccccc2c1CC(=O)Nc1ccc(Oc2cccnc2)cc1,·,0,2,-2,5,-2,·,·,·
CC1=NN(c2ccc(C)cc2)C(=O)/C1=C\C=C\c1ccccc1,0,0,3,8,5,2,·,·,·

# Screening data as filed in PubChem.
